# Key:
# Assay in all cases: SPOT peptide array binding signal intensity (averaged, normalized) (arbitrary units (background-subtracted, floor 0; scale differs between SH3 domains)); higher = stronger binding of the SH3 domain to the peptide
# CaNbp2 = target: CaNbp2
# How it was run: (§1)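 Binding signal is given in arbitrary units that differ between domains and is the normalized, background-subtracted spot intensity averaged across replicates. Each GST-SH3 fusion from one of four yeast species was made in E. coli BL21(DE3), purified on glutathione Sepharose and incubated at 10 μg/ml overnight at 4°C on cellulose-bound synthetic 15-mer peptides in which cysteines were replaced by serines. Detection used anti-GST antibody, an HRP anti-mouse secondary and luminol, followed by imaging and Genespotter quantification.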
# CaRvs167 = target: CaRvs167
# How it was run: as §1
# CaRvs167-3 = target: CaRvs167-3
# How it was run: as §1
# CaSho1 = target: CaSho1
# How it was run: as §1
# CaSla1-D1-D2 = target: CaSla1-D1-D2
# How it was run: as §1
# CaSla1-D3 = target: CaSla1-D3
# How it was run: as §1
# ScAbp1 = target: ScAbp1
# How it was run: as §1
# ScBbc1 = target: ScBbc1
# How it was run: as §1
# ScBem1-D1 = target: ScBem1-D1
# How it was run: as §1
# ScBzz1-D1 = target: ScBzz1-D1
# How it was run: as §1
# ScBzz1-D2 = target: ScBzz1-D2
# How it was run: as §1
# ScCyk3 = target: ScCyk3
# How it was run: as §1
# ScFus1 = target: ScFus1
# How it was run: as §1
# ScHof1 = target: ScHof1
# How it was run: as §1
# ScHse1 = target: ScHse1
# How it was run: as §1
# ScLsb1 = target: ScLsb1
# How it was run: as §1
# ScLsb2 = target: ScLsb2
# How it was run: as §1
# ScLsb3 = target: ScLsb3
# How it was run: as §1
# ScLsb4 = target: ScLsb4
# How it was run: as §1
# ScMyo3 = target: ScMyo3
# How it was run: as §1
# ScMyo5 = target: ScMyo5
# How it was run: as §1
# ScNbp2 = target: ScNbp2
# How it was run: as §1
# ScPex13 = target: ScPex13
# How it was run: as §1
# ScRvs167 = target: ScRvs167
# How it was run: as §1
# ScSho1 = target: ScSho1
# How it was run: as §1
# ScSla1-D1-D2 = target: ScSla1-D1-D2
# How it was run: as §1
# ScSla1-D3 = target: ScSla1-D3
# How it was run: as §1
# SpAbp1-D1 = target: SpAbp1-D1
# How it was run: as §1
# SpBbc1 = target: SpBbc1
# How it was run: as §1
# SpBzz1-D1 = target: SpBzz1-D1
# How it was run: as §1
# SpBzz1-D2 = target: SpBzz1-D2
# How it was run: as §1
# SpCyk3 = target: SpCyk3
# How it was run: as §1
# SpHof1 = target: SpHof1
# How it was run: as §1
# SpHof1-2 = target: SpHof1-2
# How it was run: as §1
# SpHof1-3 = target: SpHof1-3
# How it was run: as §1
# SpHse1 = target: SpHse1
# How it was run: as §1
# SpLsb1 = target: SpLsb1
# How it was run: as §1
# SpLsb4 = target: SpLsb4
# How it was run: as §1
# SpMyo1 = target: SpMyo1
# How it was run: as §1
# SpNbp2 = target: SpNbp2
# How it was run: as §1
# SpPex13 = target: SpPex13
# How it was run: as §1
# SpRvs167 = target: SpRvs167
# How it was run: as §1
# SpSla1-D1-D2 = target: SpSla1-D1-D2
# How it was run: as §1
# SpSla1-D3 = target: SpSla1-D3
# How it was run: as §1
# AgAbp1 = target: AgAbp1
# How it was run: as §1
# AgBbc1 = target: AgBbc1
# How it was run: as §1
# AgBem1-D1 = target: AgBem1-D1
# How it was run: as §1
# AgBzz1-D1 = target: AgBzz1-D1
# How it was run: as §1
# AgBzz1-D2 = target: AgBzz1-D2
# How it was run: as §1
# AgCyk3 = target: AgCyk3
# How it was run: as §1
# AgFus1 = target: AgFus1
# How it was run: as §1
# AgHof1 = target: AgHof1
# How it was run: as §1
# AgHse1 = target: AgHse1
# How it was run: as §1
# AgLsb1 = target: AgLsb1
# How it was run: as §1
# AgLsb4 = target: AgLsb4
# How it was run: as §1
# AgMyo5 = target: AgMyo5
# How it was run: as §1
# AgNbp2 = target: AgNbp2
# How it was run: as §1
# AgRvs167 = target: AgRvs167
# How it was run: as §1
# AgSho1 = target: AgSho1
# How it was run: as §1
# AgSla1-D1-D2 = target: AgSla1-D1-D2
# How it was run: as §1
# AgSla1-D3 = target: AgSla1-D3
# How it was run: as §1
# CaAbp1-D1 = target: CaAbp1-D1
# How it was run: as §1
# CaAbp1-D2 = target: CaAbp1-D2
# How it was run: as §1
# CaBbc1 = target: CaBbc1
# How it was run: as §1
# CaBem1-D1 = target: CaBem1-D1
# How it was run: as §1
# CaBzz1-D1 = target: CaBzz1-D1
# How it was run: as §1
# CaBzz1-D2 = target: CaBzz1-D2
# How it was run: as §1
# CaCyk3 = target: CaCyk3
# How it was run: as §1
# CaFus1 = target: CaFus1
# How it was run: as §1
# CaHof1 = target: CaHof1
# How it was run: as §1
# CaHse1 = target: CaHse1
# How it was run: as §1
# CaLsb1 = target: CaLsb1
# How it was run: as §1
# CaLsb4 = target: CaLsb4
# How it was run: as §1
# CaMyo5 = target: CaMyo5
# How it was run: as §1
binder,measurement,setting,value
RKLRTVPGVPLIHLT,SPOT peptide array binding signal intensity,CaNbp2,281
same,SPOT peptide array binding signal intensity,CaRvs167,24.3
same,SPOT peptide array binding signal intensity,CaRvs167-3,7.25
same,SPOT peptide array binding signal intensity,CaSho1,3.5
same,SPOT peptide array binding signal intensity,CaSla1-D1-D2,20
same,SPOT peptide array binding signal intensity,CaSla1-D3,≤ 0
same,SPOT peptide array binding signal intensity,ScAbp1,14
same,SPOT peptide array binding signal intensity,ScBbc1,21
same,SPOT peptide array binding signal intensity,ScBem1-D1,27.5
same,SPOT peptide array binding signal intensity,ScBzz1-D1,10
same,SPOT peptide array binding signal intensity,ScBzz1-D2,1.5
same,SPOT peptide array binding signal intensity,ScCyk3,9
same,SPOT peptide array binding signal intensity,ScFus1,37
same,SPOT peptide array binding signal intensity,ScHof1,1
same,SPOT peptide array binding signal intensity,ScHse1,178
same,SPOT peptide array binding signal intensity,ScLsb1,1.5
same,SPOT peptide array binding signal intensity,ScLsb2,2
same,SPOT peptide array binding signal intensity,ScLsb3,1030
same,SPOT peptide array binding signal intensity,ScLsb4,22
same,SPOT peptide array binding signal intensity,ScMyo3,≤ 0
same,SPOT peptide array binding signal intensity,ScMyo5,2
same,SPOT peptide array binding signal intensity,ScNbp2,1190
same,SPOT peptide array binding signal intensity,ScPex13,59.5
same,SPOT peptide array binding signal intensity,ScRvs167,1390
same,SPOT peptide array binding signal intensity,ScSho1,110
same,SPOT peptide array binding signal intensity,ScSla1-D1-D2,73
same,SPOT peptide array binding signal intensity,ScSla1-D3,23.5
same,SPOT peptide array binding signal intensity,SpAbp1-D1,17.5
same,SPOT peptide array binding signal intensity,SpBbc1,≤ 0
same,SPOT peptide array binding signal intensity,SpBzz1-D1,71.5
same,SPOT peptide array binding signal intensity,SpBzz1-D2,≤ 0
same,SPOT peptide array binding signal intensity,SpCyk3,≤ 0
same,SPOT peptide array binding signal intensity,SpHof1,22.8
same,SPOT peptide array binding signal intensity,SpHof1-2,2
same,SPOT peptide array binding signal intensity,SpHof1-3,229
same,SPOT peptide array binding signal intensity,SpHse1,68.8
same,SPOT peptide array binding signal intensity,SpLsb1,3.25
same,SPOT peptide array binding signal intensity,SpLsb4,369
same,SPOT peptide array binding signal intensity,SpMyo1,2.75
same,SPOT peptide array binding signal intensity,SpNbp2,7.5
same,SPOT peptide array binding signal intensity,SpPex13,≤ 0
same,SPOT peptide array binding signal intensity,SpRvs167,616
same,SPOT peptide array binding signal intensity,SpSla1-D1-D2,1
same,SPOT peptide array binding signal intensity,SpSla1-D3,≤ 0
GAGERPRLVPRPINV,SPOT peptide array binding signal intensity,AgAbp1,13
same,SPOT peptide array binding signal intensity,AgBbc1,148
same,SPOT peptide array binding signal intensity,AgBem1-D1,23
same,SPOT peptide array binding signal intensity,AgBzz1-D1,27
same,SPOT peptide array binding signal intensity,AgBzz1-D2,33
same,SPOT peptide array binding signal intensity,AgCyk3,6
same,SPOT peptide array binding signal intensity,AgFus1,4.5
same,SPOT peptide array binding signal intensity,AgHof1,8.5
same,SPOT peptide array binding signal intensity,AgHse1,≤ 0
same,SPOT peptide array binding signal intensity,AgLsb1,9
same,SPOT peptide array binding signal intensity,AgLsb4,28
same,SPOT peptide array binding signal intensity,AgMyo5,0.5
same,SPOT peptide array binding signal intensity,AgNbp2,≤ 0
same,SPOT peptide array binding signal intensity,AgRvs167,2
same,SPOT peptide array binding signal intensity,AgSho1,≤ 0
same,SPOT peptide array binding signal intensity,AgSla1-D1-D2,≤ 0
same,SPOT peptide array binding signal intensity,AgSla1-D3,1
same,SPOT peptide array binding signal intensity,CaAbp1-D1,17
same,SPOT peptide array binding signal intensity,CaAbp1-D2,8
same,SPOT peptide array binding signal intensity,CaBbc1,314
same,SPOT peptide array binding signal intensity,CaBem1-D1,68.5
same,SPOT peptide array binding signal intensity,CaBzz1-D1,109
same,SPOT peptide array binding signal intensity,CaBzz1-D2,51.2
same,SPOT peptide array binding signal intensity,CaCyk3,285
same,SPOT peptide array binding signal intensity,CaFus1,≤ 0
same,SPOT peptide array binding signal intensity,CaHof1,0.5
same,SPOT peptide array binding signal intensity,CaHse1,≤ 0
same,SPOT peptide array binding signal intensity,CaLsb1,0.75
same,SPOT peptide array binding signal intensity,CaLsb4,102
same,SPOT peptide array binding signal intensity,CaMyo5,6.5
same,SPOT peptide array binding signal intensity,CaNbp2,≤ 0
same,SPOT peptide array binding signal intensity,CaRvs167,3.5
same,SPOT peptide array binding signal intensity,CaRvs167-3,≤ 0
same,SPOT peptide array binding signal intensity,CaSho1,21
same,SPOT peptide array binding signal intensity,CaSla1-D1-D2,15.5
same,SPOT peptide array binding signal intensity,CaSla1-D3,0.75
same,SPOT peptide array binding signal intensity,ScAbp1,10
same,SPOT peptide array binding signal intensity,ScBbc1,29.5
same,SPOT peptide array binding signal intensity,ScBem1-D1,≤ 0
same,SPOT peptide array binding signal intensity,ScBzz1-D1,13
same,SPOT peptide array binding signal intensity,ScBzz1-D2,44.5
same,SPOT peptide array binding signal intensity,ScCyk3,53
same,SPOT peptide array binding signal intensity,ScFus1,≤ 0
same,SPOT peptide array binding signal intensity,ScHof1,3.25
same,SPOT peptide array binding signal intensity,ScHse1,4.5
same,SPOT peptide array binding signal intensity,ScLsb1,98.2
same,SPOT peptide array binding signal intensity,ScLsb2,4.5
same,SPOT peptide array binding signal intensity,ScLsb3,531
same,SPOT peptide array binding signal intensity,ScLsb4,20
same,SPOT peptide array binding signal intensity,ScMyo3,47.5
same,SPOT peptide array binding signal intensity,ScMyo5,4
same,SPOT peptide array binding signal intensity,ScNbp2,8
same,SPOT peptide array binding signal intensity,ScPex13,1
same,SPOT peptide array binding signal intensity,ScRvs167,91.3
same,SPOT peptide array binding signal intensity,ScSho1,13.5
same,SPOT peptide array binding signal intensity,ScSla1-D1-D2,25.5
same,SPOT peptide array binding signal intensity,ScSla1-D3,20
same,SPOT peptide array binding signal intensity,SpAbp1-D1,11
same,SPOT peptide array binding signal intensity,SpBbc1,22.8
same,SPOT peptide array binding signal intensity,SpBzz1-D1,384
same,SPOT peptide array binding signal intensity,SpBzz1-D2,0.75
same,SPOT peptide array binding signal intensity,SpCyk3,8
same,SPOT peptide array binding signal intensity,SpHof1,5.5
same,SPOT peptide array binding signal intensity,SpHof1-2,6
same,SPOT peptide array binding signal intensity,SpHof1-3,5.75
same,SPOT peptide array binding signal intensity,SpHse1,≤ 0
same,SPOT peptide array binding signal intensity,SpLsb1,410
same,SPOT peptide array binding signal intensity,SpLsb4,740
same,SPOT peptide array binding signal intensity,SpMyo1,4.75
same,SPOT peptide array binding signal intensity,SpNbp2,≤ 0
same,SPOT peptide array binding signal intensity,SpPex13,≤ 0
same,SPOT peptide array binding signal intensity,SpRvs167,6.67
same,SPOT peptide array binding signal intensity,SpSla1-D1-D2,4
same,SPOT peptide array binding signal intensity,SpSla1-D3,1

# Reference: the supplement of paper PMC4466140
